Test results published in PubChem BioAssay AID504832 (National Center for Advancing Translational Sciences (NCATS), 2011).
The whole screen tested about 310,000 compounds, of which about 18,000 (5.8%) were called active. Roughly 22% stayed inconclusive and do not appear here. For the sample, actives were picked, then their nearest neighbours and some compounds at random. A number with no mark means an inactive call. Calls follow the shape of the dose curve; as a rule, active = well fitted inhibition curve with a large enough effect; inconclusive = small, poorly fitted or top-dose-only effect, or another doubt; inactive = no such curve, though single readings can be large or run the other way.

Assay: Primary qHTS for delayed death inhibitors of the malarial parasite plastid, 48 hour incubation
Conditions: P. falciparum luciferase growth in erythrocytes; series mostly up to 28.7 µM; activity change, negative = inhibition: at the top concentration
Method in brief: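 Growth was read as firefly luciferase luminescence after a 48 h, 37 C, 5% CO2 exposure of compounds to reporter-bearing P. falciparum cultures (0.1% parasitemia, 2% hematocrit final) in Albumax-supplemented RPMI 1640.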
% is scaled to controls: 0 for no effect and ±100 for the full control effect; potency is read from the fitted curve at half-maximal effect.

**Q.** Which Potency does the source give for `Clc1ccc2c(c1)C1=C(C(c3ccncc3)O2)C(c2ccc(Br)cc2)n2ncnc2N1` (configuration not stated) here?
**A.** 13.1 µM (active)

**Q.** With `C=CCCN(Cc1ccccc1)S(=O)(=O)c1ccccc1Br` as the compound, how does the “activity change, negative = inhibition” value read?
**A.** 1.07%

**Q.** Which “activity change, negative = inhibition” value does the source give for `CCOC(=O)c1sc(NC(=O)CSc2nnc(-c3ccco3)o2)c(C(=O)OCC)c1C` here?
**A.** -5.48%

**Q.** For `CN(C1CCS(=O)(=O)C1)S(=O)(=O)c1ccc2ccccc2c1` (configuration not stated), which “activity change, negative = inhibition” value is on record?
**A.** 6.76%

**Q.** Which “activity change, negative = inhibition” value does the source give for `O=C(c1ccco1)N1CCN(C(=O)c2cc(-c3ccccc3F)no2)CC1` here?
**A.** 35.4%

**Q.** Which “activity change, negative = inhibition” value does the source give for `Clc1ccc(Nc2ncnc3c2nnn3Cc2ccccc2)cc1` here?
**A.** -9.13%

**Q.** With `CCc1nnc(NC(=O)C2CCN(C(=O)c3ccccc3C)CC2)s1` as the compound, how does the “activity change, negative = inhibition” value read?
**A.** -2.64%

**Q.** For `O=c1oc2c(CN3CCCCC3)c(O)ccc2c2c1CCCCC2`, which Potency is on record?
**A.** 2.94 µM (active)

**Q.** With `CCOc1ccc(N(CC(=O)NCC2CCCO2)S(=O)(=O)c2ccc(C)cc2)cc1` (configuration not stated) as the compound, how does the “activity change, negative = inhibition” value read?
**A.** 19.1%

**Q.** For `Cc1cccc(C(=O)NCC(=O)OCC(=O)N(C)CC(=O)Nc2ccccc2Cl)c1`, which “activity change, negative = inhibition” value is on record?
**A.** -14.3%

**Q.** Which “activity change, negative = inhibition” value does the source give for `CCc1ccccc1NC(=O)c1ccc2snnc2c1` here?
**A.** 14.8%

**Q.** With `COc1cccc(CN(C)CC(O)COC(c2ccccc2)c2ccccc2C)c1` (configuration not stated) as the compound, how does the Potency read?
**A.** 8.28 µM (active)

**Q.** For `O=C(NNS(=O)(=O)c1ccc([N+](=O)[O-])cc1)C1CCCCC1`, which “activity change, negative = inhibition” value is on record?
**A.** 2.73%

**Q.** With `CCOc1ccc(S(=O)(=O)N2CCC(C(=O)NCC(=O)Nc3cccc(Cl)c3C)CC2)cc1` as the compound, how does the “activity change, negative = inhibition” value read?
**A.** -14%

**Q.** For `CN1CCc2ccccc2C1Cc1ccccc1NC(=O)c1sc2ccccc2c1Cl` (configuration not stated), which Potency is on record?
**A.** 8.28 µM (active)

**Q.** With `COc1ccc(C2=NO[C@@H]3C(=O)N(Cc4ccccc4)C(=O)[C@H]23)cc1OC` as the compound, how does the “activity change, negative = inhibition” value read?
**A.** 14.1%

**Q.** With `Cc1cc(C)n(-c2nc(C(F)(F)F)nc3ccccc23)n1` as the compound, how does the activity change, negative = inhibition read?
**A.** 31.4% [at 5.75 µM]

**Q.** For `CCCCCCn1c(SCC(=O)c2ccccc2)nc2c1c(=O)[nH]c(=O)n2C`, which “activity change, negative = inhibition” value is on record?
**A.** 0.0882%

**Q.** For `CN(CC(=O)NCCN1CCOCC1)S(=O)(=O)c1ccc(F)cc1`, which “activity change, negative = inhibition” value is on record?
**A.** -3.21%

**Q.** For `COc1ccc(NS(=O)(=O)c2cc(NC(=O)/C=C/c3cc(OC)c(OC)c(OC)c3)ccc2N2CCCCC2)cc1`, which Potency is on record?
**A.** 1.17 µM (active)

**Q.** With `CC(C)(C)c1cc(NC(=O)NN2CCOCC2)nn1-c1c(Cl)cc(Cl)cc1Cl` as the compound, how does the Potency read?
**A.** 10.4 µM (active)

**Q.** With `Nc1nc(SCC(=O)Nc2cc(C(F)(F)F)ccc2Cl)[nH]c(=O)c1NC(=O)c1ccco1` as the compound, how does the “activity change, negative = inhibition” value read?
**A.** 42%

**Q.** For `CCN(C(=O)CSc1nnc(-c2ccncc2)o1)c1ccccc1`, which “activity change, negative = inhibition” value is on record?
**A.** -1.9%

**Q.** Which Potency does the source give for `Clc1ccc2nc(-c3ccccc3)nc(C(Cl)Cl)c2c1` here?
**A.** 10.4 µM (active)

**Q.** With `CN(C)/C=C/C(=O)c1ccccc1F` as the compound, how does the “activity change, negative = inhibition” value read?
**A.** -0.84%

**Q.** With `Cc1ccccc1-c1cc(C(=O)NCC2CC2)n(CC2CC(c3cccnc3)=NO2)n1` (configuration not stated) as the compound, how does the “activity change, negative = inhibition” value read?
**A.** -6.01%

**Q.** For `Cc1ccc(OCC(=O)NCCCNC(=O)c2ccco2)cc1C`, which “activity change, negative = inhibition” value is on record?
**A.** -9.91%

**Q.** For `COc1ccccc1CCCNC(=O)C1CCC(=O)N(CCN2CCOCC2)C1` (configuration not stated), which “activity change, negative = inhibition” value is on record?
**A.** 5.42%

**Q.** For `COc1ccc(N(CC(=O)Nc2ccc(F)c(F)c2)S(=O)(=O)c2c(C)[nH]c(=O)[nH]c2=O)cc1`, which “activity change, negative = inhibition” value is on record?
**A.** -8.61%

**Q.** Which “activity change, negative = inhibition” value does the source give for `Cc1ccc(C)c(NC(=O)CN(C)C(=O)c2ccc3ncsc3c2)c1` here?
**A.** -3.05%

**Q.** For `Cc1c(CN2CCC(n3nccc3NC(=O)CCc3ccccc3)CC2)cnn1C`, which “activity change, negative = inhibition” value is on record?
**A.** 18.2%

**Q.** With `Cc1ccc(N(C(=O)CNC(=O)c2ccco2)C(C(=O)NC2CCCC2)c2ccncc2)cc1` (configuration not stated) as the compound, how does the “activity change, negative = inhibition” value read?
**A.** 33.6%
